Screening data deposited in PubChem BioAssay by several laboratories.
This is a sample that favours compounds with a hit; in the whole collection about 2.9% have one here.
SMARCA2 activ – activators of SMARCA2 function. MG213 cells, MMTV-luciferase reporter, dexamethasone, overnight. activation, % at 9.1 µM. actives 1% (n = 370,000); in the data active means activation above about 7.8%;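 further: 0% = vehicle wells and 100% = reference activator wells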
FAS TE block – blocks the thioesterase domain of human fatty acid synthase; P49327; recombinant FAS-TE, OMFH fluorogenic substrate, fluorescence endpoint; inhibition, % at 15 µM; actives 0.67% (n = 360,000);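 active means compounds whose normalised, plate-corrected inhibition of enzyme fluorescence in the single-dose primary screen is 50% or more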;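 further: 0% = DMSO with enzyme and 100% = substrate without enzyme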
KLK7 zymogen act – activates the human kallikrein-7 zymogen | AID 652039 | activation, % at 7 µM | P49862 | actives 0.9% (n = 370,000) | purified proKLK7, EDANS-DABCYL substrate fluorescence; 100% is mature enzyme control, 0% vehicle;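 active means activation above the mean of all tested compounds plus 3 SD, computed per campaign excluding outliers beyond control limits, cut at about 13% in these data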
Target sequence (P49862 whole entry, looked up): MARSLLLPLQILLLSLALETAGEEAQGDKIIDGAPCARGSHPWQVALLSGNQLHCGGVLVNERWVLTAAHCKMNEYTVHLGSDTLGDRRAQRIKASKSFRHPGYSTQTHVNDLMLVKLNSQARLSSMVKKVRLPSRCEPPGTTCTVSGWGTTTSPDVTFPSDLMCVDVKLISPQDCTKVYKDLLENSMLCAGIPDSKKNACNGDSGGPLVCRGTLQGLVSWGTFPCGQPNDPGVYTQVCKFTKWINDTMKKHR
FXN GAA850 act – frataxin GAA850 promoter activation; HEK293 lucGAA850 FXN promoter luciferase reporter, 24 h; percent of 10 µM SAHA response; actives 0.56% (n = 360,000); AID 540364; activation, % at 6 µM;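 active means activation above the average of all compounds screened plus 3 SD, cutoff fixed separately per campaign, cut at about 7.5% in these data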;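 further: 0% = DMSO wells and 100% = 10 µM SAHA wells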
proKLK7 act conf – proKLK7 activation, confirmation; AID 686949; purified proKLK7, EDANS-DABCYL substrate fluorescence; scaled: vehicle 0, mature enzyme 100; activation, % at 7 µM; shares compounds with KLK7 zymogen act; actives 68% (n = 3,200);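 active means activation, as change over the incubation, above the mean of all tested compounds plus 3 SD, cut at about 13% in these data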
EDANS-DABCYL int – optically interferes with EDANS-DABCYL signal, flagging KLK7 hits. shares compounds with KLK7 zymogen act. EDANS-DABCYL substrate fluorescence interference, no enzyme, 4 h; solvent 0%, active enzyme control 100%. actives 80% (n = 3,200). activation, % at 7 µM;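 active means activation above the all-compound mean plus 3 SD, ignoring values outside control-based bounds, cut at about 4.8% in these data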;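 further: value is the 4 h activation minus the activation read at time zero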
K7 EDANS ctr – optically interferes with EDANS-DABCYL fluorescence, kallikrein-7 activator counter-screen. actives 20% (n = 250). shares compounds with KLK7 zymogen act. EC50, µM. EDANS-DABCYL peptide fluorescence interference, no enzyme;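 active means compounds that raise the fluorescence signal in this interference counterscreen, with EC50 at or below 10 µM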;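 further: intact quenched peptide substrate alone read at 355 nm excitation and 520 nm emission; signal is fluorescence gain from T0 to T4 after four hours at room temperature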
Starred values were filed as active, the others as inactive; i = inactive; . = no result shown.

SMILES	SMARCA2 activ	FAS TE block	KLK7 zymogen act	FXN GAA850 act	proKLK7 act conf	EDANS-DABCYL int	others
CCOC(=O)C1(Cc2cccc(OC)c2)CCCN(Cc2nccn2CC)C1 (centres undefined)	-2	2	0	-3	.	.
Cc1c(/C=N\NC(=O)c2cccc(F)c2)cnn1C	0	-8	0	1	.	.
FC(F)(F)c1cc(-c2cccs2)nc2ncnn12	1	-6	19*	1	67*	66*
N#CC(Sc1ccccn1)c1ccc(Cl)cc1 (centres undefined)	-2	13	16*	-1	10	12*
N=c1c(C(=O)NC2CCCC2)cc2c(=O)n3ccccc3nc2n1CC1CCCO1 (centres undefined)	-1	-9	105*	0	33*	25*	K7 EDANS ctr=>69
CCN(CC)CCCNc1oc(/C=C/c2ccccc2)nc1C#N	0	-4	104*	0	28*	18*	K7 EDANS ctr=>69
O=C(NCc1ccccc1)c1cc2ccc(O)cc2oc1=O	1	-5	58*	3	69*	71*
COc1cc(OC)cc(C(=O)NC(=S)Nc2ccc(N3CCCC3)cc2)c1	0	13	1	-2	.	.
Cc1ccc(NC(=O)/C(=C\c2ccc([N+](=O)[O-])cc2)NC(=O)c2ccccc2)cc1	-3	20	0	-1	.	.
CCCC1(C)Nc2ccccc2-c2nc3ccccc3n21 (centres undefined)	4	-5	63*	5	10	7.1*
Cc1ccc(OCC(=O)Nc2ccc(C)c(F)c2)c([N+](=O)[O-])n1	5	14	-1	4	.	.
CN(C)/C=N/c1nc2nccc(-c3ccc(Cl)cc3)n2n1	-1	-5	18*	3	66*	69*
COCCNc1cc(C)c(C#N)c2nc3ccccc3n12	-2	0	37*	-2	34*	46*
CNc1ccc(Cl)cc1C(N)=O	2	-6	17*	1	11	20*
CCCOC(=O)Oc1ccc2c(=O)c(Oc3cc(C)cc(C)c3)coc2c1	-1	25	43*	0	77*	65*	K7 EDANS ctr=5*
COCCn1c(C)nnc1SCC(=O)Nc1ccccc1[N+](=O)[O-]	0	-4	39*	0	0	0
COc1ccc(N=Cc2c(O)n(-c3cccc(C)n3)c(=O)c3ccccc23)cc1	7	10	4	2	.	.
COc1cc(C(=O)ON=C2C=C(C)C(=O)C(C)=C2)cc(OC)c1OC	-2	1	0	2	.	.
Nc1ccc2nc(-c3ccc(N)c(Cl)c3)[nH]c2c1	3	3	77*	7	68*	72*
O=c1[nH]ncc(N/N=C\c2cccnc2)c1Cl	-2	-1	0	0	.	.
NC(=O)COC(=O)c1cc(-c2ccco2)nc2ccccc12	-1	-4	161*	2	63*	72*
O=C(NCCCN1CCOCC1)c1cc(-c2ccco2)nc2ccccc12	-3	-3	62*	1	18*	30*
COC(=O)c1cc(Cl)ccc1NCC(N)c1ccccc1 (centres undefined)	-1	0	18*	.	-41	-40
CCN1C(=O)c2cccc3c(S(=O)(=O)Nc4ccncc4)ccc1c23	.	-12	.	3	.	.
O=C1/C(=C/c2cccnc2)Oc2cc(OS(=O)(=O)c3ccccc3)ccc21	.	2	.	-2	.	.
Cc1ccc(S(=O)(=O)c2cc3ccc(O)cc3oc2=O)cc1C	-1	-2	44*	1	62*	68*
Cc1noc(C)c1S(=O)(=O)Nc1ccc(C(=O)N2CCN(c3ccc(Cl)cc3)CC2)cc1	-3	1	0	2	.	.
Cc1ccccc1-n1c2nc(=O)n(C)c(=O)c-2cc2ccccc21	-2	-2	21*	0	30*	19*	K7 EDANS ctr=i
COCc1cc(C)nc2sc(C(=O)Nc3ccc(OC)cc3)c(N)c12	2	8	2	6	.	.
COC(=O)c1c(C)nc2nonc2c1N	-3	-6	14*	-1	47*	49*
